Test results taken from PubChem BioAssay (NCATS).
Inconclusive results are not listed. Entries that show only a call come without a potency. Active and inactive are the calls of the source. Calls come from the whole dose curve; as a rule, active = well fitted inhibition curve with a large enough effect; inconclusive = small, poorly fitted or top-dose-only effect; inactive = flat fitted curve, though single readings scatter.

What follows are compounds tested on Zika virus NS2B-NS3 protease (assay: Primary screen GU AMC qHTS for Zika virus inhibitors (AID 1347154; note: nearly all actives have a fitted effect of over 70% in size)). Conditions: Zika NS2B-NS3 unlinked protease, AMC fluorogenic substrate; series mostly up to 54.1 µM.
Summary of the method: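 Fluorogenic AMC-substrate cleavage by noncovalent NS2B-NS3 protease complex (25 nM, pH 8.0 Tris buffer with Tween 20) followed for 15 minutes at room temperature (~20% conversion). Percent inhibition from ex340/em450 signal change, fitted by 4-parameter Hill equation.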
Potency is the fitted concentration of half-maximal effect.

SMILES | Potency
COCC1(CO)C(=O)C2CCN1CC2 (stereo not drawn) | inactive
Fc1cc(Br)ccc1CBr | inactive
C[C@@H]1CC[C@H]2[C@@H](C)C(=O)O[C@@H]3O[C@@]4(C)CC[C@H]1[C@]32OO4 | inactive
O=S(=O)(F)Cc1ccccc1 | inactive
CC(=O)Nc1ccc(OC[C@](C)(O)C(=O)Nc2ccc([N+](=O)[O-])c(C(F)(F)F)c2)cc1 | inactive
CCC1(CCC(C)C)C(=O)NC(=O)NC1=O | inactive
CC(=CCCC1=CCC(C2=CC(=O)OC2O)OC1O)CCC1=C(C)CCCC1(C)C (stereo not drawn) | inactive
C[C@@H]1[C@H](O)[C@@H](C)C=CC=CCCC=CC=CC=CC=C[C@H](O[C@H]2O[C@@H](C)[C@H](O)[C@@H](N)[C@@H]2O)CC2O[C@](O)(C[C@@H](O)[C@H](O)CC[C@@H](O)C[C@@H](O)C[C@@H](O)CC(=O)O[C@H]1C)C[C@H](O)[C@H]2C(=O)O | inactive
CCc1c(C(=O)C(N)=O)c2c(OCC(=O)O)cccc2n1Cc1ccccc1 | inactive
C1=C2CCCN[C@H]2[C@@H]2C[C@H]1[C@@H]1CCCCN1C2 | inactive
C[C@H]([C@H](O)CCC(C)(C)O)[C@H]1CC[C@@]2(O)C3=CC(=O)[C@@H]4C[C@@H](O)[C@@H](O)C[C@]4(C)[C@@H]3CC[C@]12C | inactive
C=C[C@@H]1CN2CCC1C[C@H]2[C@H](O)c1ccnc2ccccc12 (stereo partly drawn) | inactive
Nc1ccc(Cl)cc1N | inactive
COc1ccc(N(C(=O)Oc2c(C)cccc2C)c2ccnc(Nc3ccc(N4CCN(C)CC4)cc3)n2)c(OC)c1 | inactive
Nc1ccc(Sc2ccc(N)cc2)cc1 | inactive
O=[N+]([O-])/N=C1\NCCN1Cc1ccc(Cl)nc1 | inactive
CCOC(=O)c1c(C(C#N)=CN)c2ccc(Cl)c(Cl)c2n1C | inactive
C1CCC(NC2CCCCC2)CC1 | inactive
CC[N+]1(CCOC(=O)C(O)(c2ccccc2)c2ccccc2)CCCCC1 | inactive

SMILES | Potency
COC(=O)c1cncn1C(C)c1ccccc1 (stereo not drawn) | inactive
O=C(NCC1CCOCC1)c1cnc(Nc2ccc(Cl)cc2Cl)nc1C(F)(F)F | inactive
O=[N+]([O-])c1c2ccccc2cc2ccccc12 | inactive
CC1=C(C(=O)O)N2C(=O)[C@@H](N)[C@H]2SC1 | inactive
Nc1ccc(Cl)cc1 | inactive
COC[C@H]1OC(=O)c2coc3c2[C@@]1(C)C1=C(C3=O)[C@@H]2CC[C@H](O)[C@@]2(C)C[C@@H]1OC(C)=O | inactive
C#CC1(O)CCC2C3CCC4=CC(=O)CCC4(C)C3CCC21C (stereo not drawn) | inactive
O=C(Nc1ccccc1-c1ccc(Cl)cc1)c1cccnc1Cl | inactive
O=C(Oc1ccc([N+](=O)[O-])cc1)N1CCN(Cc2cccc(Oc3ccccc3)c2)CC1 | inactive
O=S(=O)(O)C(F)(F)C(F)(F)C(F)(F)C(F)(F)C(F)(F)C(F)(F)C(F)(F)C(F)(F)F | 11.2 µM (active)
O=C(N[C@@H](COc1ccc2[nH]c(=O)[nH]c2c1)c1ccccc1)c1cccn(Cc2ccc(F)c(F)c2)c1=O | inactive
CCOP(=O)(OCC)C(C)NC(=O)N(CCCl)N=O (stereo not drawn) | inactive
CCN1CCN(C(=O)Cc2ccc(Nc3ncc(F)c(Nc4ccc(C(=O)Nc5ccccc5Cl)cc4)n3)cc2)CC1 | inactive
Clc1ccccc1C(c1ccccc1)(c1ccccc1)n1cccn1 | inactive
CN(C)NC(=O)CCC(=O)O | inactive
CCNC(=O)C[C@@H]1N=C(c2ccc(Cl)cc2)c2cc(OC)ccc2-n2c(C)nnc21 | inactive
C[C@]12COC(=O)C[C@@H]1CC[C@@H]1[C@H]2CC[C@@]2(C)[C@H]1CC[C@]2(C)O | inactive
CCOP(=O)(NC(C)C)Oc1ccc(SC)c(C)c1 (stereo not drawn) | inactive
COC(C)(C)CCCC(C)C/C=C/C(C)=C/C(=O)OC(C)C (stereo not drawn) | inactive
